Experimental findings from ChEMBL document CHEMBL4513216, “Probing the Open Global Health Chemical Diversity Library for Multistage-Active Starting Points for Next-Generation Antimalarials” (ACS Infect Dis, 2020) are described below.

Structures are written as SMILES. The whole screen tested about 69,000 compounds, of which about 8,600 (12%) showed an effect of 50% or more. The entries come from a sample that favours strong results as a whole.

The subject of the test is Plasmodium berghei. Nature of the test: Screen against P. berghei liver stage (PbLuc), transformed with Luciferase, at 10uM. The test is classed as functional, HepG2. The settings on record: tested at 10 uM.
On to `O=C(NCCCNC(=O)c1cccc(O)c1)Nc1ccc(F)cc1F`, for which the INHIBITION was determined as -4.74%.

Consider `Cn1c(NCC(O)c2ccc(F)c(F)c2)c(C#N)c(=O)n(C)c1=O` (configuration not stated), for which the INHIBITION was -52.5%.

For the molecule `CC(C)(C)c1n[nH]c(C2CN(CCc3cccs3)CCO2)n1` (configuration not stated), the INHIBITION came to 37.3%.

Consider `Cc1ccc(CN2CCN(c3ccc(F)cn3)CC2=O)cc1C`, for which the INHIBITION was 11.2%.

In the case of `Cc1ccc(NC(=O)c2coc(C)n2)c(C)c1`, the INHIBITION is 62.3%.

With `COc1cc(C)sc1C(=O)NCCC(=O)N(C)Cc1ccccc1`, the INHIBITION stood at 66.3%.

Consider `Cc1cccc(N2CC3(CCN(S(=O)(=O)C4CC4)C3)C2)n1`, for which the INHIBITION is 34.6%.

Consider `Cc1cn[nH]c1C1COCCN1Cc1c[nH]cn1` (configuration not stated), for which the INHIBITION was 35.6%.

In the case of `Cn1ccnc1CN1CCC2(COCCN(S(=O)(=O)C3CC3)C2)C1` (configuration not stated), the INHIBITION came to 64.3%.

For `Cc1cc2c(c(-c3c[nH]c(C)n3)c1)OC(CN)C2` (configuration not stated), the INHIBITION was 11.6%.

In the case of `Cc1cnn(CC2CCCN2Cc2nccn2C)c1` (configuration not stated), the INHIBITION is recorded as 41.2%.

Regarding `c1ccc(CN2Cc3[nH]nc(COc4cccnc4)c3C2)nc1`, the INHIBITION worked out at 25.8%.

`O=C(c1ccn(-c2ccc(F)cc2)n1)N1CCCC(n2ccnc2)C1` (configuration not stated): the INHIBITION stood at -17%.

For `O=C(CCCNc1ncccn1)N1CCCC(n2cncn2)C1` (configuration not stated), the INHIBITION was 27.6%.

As for `CC(C)CN(CC(O)c1ccc(F)cc1)C(=O)c1cc[nH]n1` (configuration not stated), the INHIBITION is 39.5%.

Turning to `CCC[C@@H]1CN(Cc2cc(C#N)n(C)c2C)C[C@H]1NS(C)(=O)=O`, the INHIBITION is recorded as 64.4%.

For `Cc1noc(C)c1CN(C)C(=O)C1CCCc2ccccc21` (configuration not stated), the INHIBITION was determined as 26.6%.

In the case of `CCC1(CC)Cc2ccccc2-c2nc(NCCO)[nH]c(=O)c21`, the INHIBITION was 64%.

With `COCCNc1ccccc1CNC(=O)NCc1cnc(C)s1`, the INHIBITION was 52.1%.

Regarding `Cc1nn(-c2ccc(C(=O)O)cc2)c2c1C(C(C)C)SCC(=O)N2` (configuration not stated), the INHIBITION worked out at -2.39%.

`CCC(C)Oc1ccc(CNCCNC(C)=O)cc1OC` (configuration not stated): the INHIBITION is reported as 40.7%.

Take `CN(C)C(=O)N[C@H]1CN(C2CCOCC2)[C@@H]2CCCO[C@H]12`: the INHIBITION is 43.8%.

On to `COCCN1CCC2(COCc3cnc(-c4ccccc4)nc32)C1` (configuration not stated), for which the INHIBITION amounted to 6.79%.

`CCN1CCC2(C1)CN(S(=O)(=O)c1cn(C)cn1)C2`: the INHIBITION is 65.7%.

Consider `CN(C)C[C@@H]1CN(C2CCN(c3ccccc3Cl)CC2)C[C@@H]1CO`, for which the INHIBITION is on record as 22.3%.

On to `CC(C)NC(=O)N1CCC2(CC1)COc1ccccc1S(=O)(=O)N(C)C2`, for which the INHIBITION is reported as 4.57%.

`Cc1cnn(CC2CCCN2Cc2nc(N)c3ccccc3n2)c1` (configuration not stated): the INHIBITION worked out at 31.2%.

Regarding `COc1ccc(CC2(CO)CCN(c3cc(C#N)ccn3)CC2)cc1`, the INHIBITION is listed as 1.74%.

Turning to `CSCc1nc(CNC(=O)c2cnn(C(C)C)c2)cs1`, the INHIBITION turned out to be 55%.

Take `CCOCC1CN(C(=O)N(C)C)Cc2nnn(CC3CC3)c21` (configuration not stated): the INHIBITION is given as -3.51%.

For the molecule `CNS(=O)(=O)CC(=O)NC(c1cc(C)sc1C)C(C)C` (configuration not stated), the INHIBITION turned out to be 16.6%.

`Cc1cccc(C(Nc2nccc(C)n2)C2CC2)n1` (configuration not stated): the INHIBITION is given as 6.66%.

For the molecule `NC(=O)CN1CCCC(Cc2ccc(N3CCOCC3)nn2)C1` (configuration not stated), the INHIBITION is given as 15.9%.

For `O=C1CCC2(CCCN(CCc3ccccc3)C2)N1Cc1cccnc1` (configuration not stated), the INHIBITION is on record as 23.2%.

For the molecule `CN(C)C[C@@H]1CN(C2CCN(c3ccc(Cl)cc3)CC2)C[C@@H]1CO`, the INHIBITION was -86.5%.

As for `Cc1ccc(CN(Cc2ccncc2)C2CC(C)(C)NC(C)(C)C2)o1`, the INHIBITION came to 7.05%.

Consider `Cc1ccc(CN(C)C(=O)c2cnsn2)cc1`, for which the INHIBITION came to 65.2%.

Take `Cc1ccc(S(=O)(=O)NC(=O)COc2cccc(C(N)=O)c2)s1`: the INHIBITION is 11.2%.

For `COc1ccc(CN(C)C(=O)CSc2nnc(N)s2)c(OC)c1OC`, the INHIBITION is listed as 18.9%.

On to `CCOCC1CN(C(=O)C2CCOCC2)Cc2cnn(C)c21` (configuration not stated), for which the INHIBITION came to 59.9%.

For the molecule `O=C(c1cccnc1N1CCOC(c2ccc(F)cc2)C1)N1CCCC1` (configuration not stated), the INHIBITION is listed as 45.1%.

Regarding `Cc1ncccc1Oc1ncnc(N2CCC(O)(CO)CC2)c1C`, the INHIBITION is given as -6.03%.

With `CCc1ncnc2c1CCN(Cc1ccccn1)CC2`, the INHIBITION is listed as -9.48%.

As to `COC(=O)c1ccc2c(-c3ccnc(N[C@@H](C)CO)n3)c[nH]c2c1`, the INHIBITION was found to be 18.9%.

As to `CN(C)CCCNC(=O)C1CC(=O)N(c2n[nH]c3cccc(F)c23)C1` (configuration not stated), the INHIBITION worked out at 14.6%.

As to `O=C1CCCN1CCCC(=O)N1CCC2(CC1)[C@H](O)C[C@@H]2O`, the INHIBITION stood at 9.56%.

Take `O=c1[nH]c2ccc(S(=O)(=O)N(CCO)Cc3ccncc3)cc2[nH]1`: the INHIBITION worked out at 17.5%.

Take `Cc1cccc(C(C(=O)NC(C)(C)CN2CCOCC2)N(C)C)c1` (configuration not stated): the INHIBITION came out at -17.8%.

For `O=C(O)C1CN(c2cccc(Cl)c2)CCO1` (configuration not stated), the INHIBITION was found to be -6.92%.

Regarding `O=C(c1cn(-c2ccc(F)cc2)nn1)N1CCCC(n2cccn2)C1` (configuration not stated), the INHIBITION is recorded as -73.2%.

As to `CCc1noc(C(C)N2CCN(C)CC2)n1` (configuration not stated), the INHIBITION is -5.25%.

Take `CCc1nc(C2CCCN2C(=O)c2ccc3c(c2)nnn3CC)no1` (configuration not stated): the INHIBITION is reported as 2.61%.
